# In publication PMC7862700, “An all-to-all approach to the identification of sequence-specific readers for epigenetic DNA modifications on cytosine”:
# Experiments:
# Assay in all cases: DAPPL (digital affinity profiling via proximity ligation, sequencing); 10 mM Tris-HCl pH 7.5, 50 mM NaCl, 1 mM DTT, 4% glycerol, room temperature, 30 min; GST-TFs on glutathione beads, 16-mer random dsDNA library, 0.1% formaldehyde crosslink after washing; high values mean tight binding
# [1] = target: T1, FLI1 (Homo sapiens, UniProt Q01543 1-452); conditions: protein: recombinant; tags: N-terminal GST; dsDNA, one strand shown
# T1 sequence: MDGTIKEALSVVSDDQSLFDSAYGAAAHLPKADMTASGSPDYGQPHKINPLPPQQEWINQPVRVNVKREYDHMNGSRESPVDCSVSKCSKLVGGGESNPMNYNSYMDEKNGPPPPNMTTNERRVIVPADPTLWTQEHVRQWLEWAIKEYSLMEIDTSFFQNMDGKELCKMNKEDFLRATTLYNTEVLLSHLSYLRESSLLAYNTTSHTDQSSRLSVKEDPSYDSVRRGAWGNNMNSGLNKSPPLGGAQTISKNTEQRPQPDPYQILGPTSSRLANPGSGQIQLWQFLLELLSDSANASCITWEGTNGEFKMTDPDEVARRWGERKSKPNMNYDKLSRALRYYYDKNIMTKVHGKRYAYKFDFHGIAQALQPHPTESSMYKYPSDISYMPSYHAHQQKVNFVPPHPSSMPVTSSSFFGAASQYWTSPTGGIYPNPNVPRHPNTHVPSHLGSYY
# In short: (§1)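 The binding signal reported is, for every hexamer, its read frequency for a factor over its read frequency for the tag-only sample. Reads came from pools of yeast-expressed, GST-fused human transcription factors on glutathione beads, barcoded with DNA and mixed with that sample, which were incubated with 200 nmole of a random double-stranded 16-mer DNA library in Tris/NaCl/DTT/glycerol buffer at room temperature for 30 min. After washing, the pools were crosslinked with 0.1% formaldehyde, proximity-ligated with BsaI/T4 ligase for 1 h at 37 °C, PCR-amplified and sequenced on an Illumina NextSeq500.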
# [2] = target: T2, ELK1 (Homo sapiens, UniProt P19419 1-428); conditions: protein: recombinant; tags: N-terminal GST; dsDNA, one strand shown
# T2 sequence: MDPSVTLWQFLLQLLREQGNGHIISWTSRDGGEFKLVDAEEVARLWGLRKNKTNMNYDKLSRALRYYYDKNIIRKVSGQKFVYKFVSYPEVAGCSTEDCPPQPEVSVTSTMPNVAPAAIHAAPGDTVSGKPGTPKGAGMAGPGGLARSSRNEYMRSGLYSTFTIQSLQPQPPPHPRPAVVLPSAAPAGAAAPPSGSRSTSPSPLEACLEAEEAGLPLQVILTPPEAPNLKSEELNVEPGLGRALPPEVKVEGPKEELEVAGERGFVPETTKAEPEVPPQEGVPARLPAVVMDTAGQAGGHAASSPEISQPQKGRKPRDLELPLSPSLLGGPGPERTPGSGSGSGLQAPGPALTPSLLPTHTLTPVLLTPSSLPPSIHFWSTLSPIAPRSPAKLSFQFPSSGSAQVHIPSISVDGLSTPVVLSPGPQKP
# In short: as §1
# [3] = target: T3, GABPA (Homo sapiens, UniProt Q06546 1-454); conditions: protein: recombinant; tags: N-terminal GST; dsDNA, one strand shown
# T3 sequence: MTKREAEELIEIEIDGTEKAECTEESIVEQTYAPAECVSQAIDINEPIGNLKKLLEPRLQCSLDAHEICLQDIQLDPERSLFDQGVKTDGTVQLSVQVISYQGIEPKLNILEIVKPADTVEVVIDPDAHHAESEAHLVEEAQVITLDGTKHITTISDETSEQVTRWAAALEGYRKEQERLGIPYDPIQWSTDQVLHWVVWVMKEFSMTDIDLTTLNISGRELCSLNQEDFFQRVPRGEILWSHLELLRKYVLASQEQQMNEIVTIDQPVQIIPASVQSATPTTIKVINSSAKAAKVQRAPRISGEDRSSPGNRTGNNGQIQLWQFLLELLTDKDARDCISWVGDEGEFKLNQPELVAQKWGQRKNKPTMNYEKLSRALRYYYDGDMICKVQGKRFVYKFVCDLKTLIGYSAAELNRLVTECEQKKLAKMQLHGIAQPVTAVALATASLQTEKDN
# In short: as §1
# [4] = target: T4, ERG (Homo sapiens, UniProt P11308 1-479); conditions: protein: recombinant; tags: N-terminal GST; dsDNA, one strand shown
# T4 sequence: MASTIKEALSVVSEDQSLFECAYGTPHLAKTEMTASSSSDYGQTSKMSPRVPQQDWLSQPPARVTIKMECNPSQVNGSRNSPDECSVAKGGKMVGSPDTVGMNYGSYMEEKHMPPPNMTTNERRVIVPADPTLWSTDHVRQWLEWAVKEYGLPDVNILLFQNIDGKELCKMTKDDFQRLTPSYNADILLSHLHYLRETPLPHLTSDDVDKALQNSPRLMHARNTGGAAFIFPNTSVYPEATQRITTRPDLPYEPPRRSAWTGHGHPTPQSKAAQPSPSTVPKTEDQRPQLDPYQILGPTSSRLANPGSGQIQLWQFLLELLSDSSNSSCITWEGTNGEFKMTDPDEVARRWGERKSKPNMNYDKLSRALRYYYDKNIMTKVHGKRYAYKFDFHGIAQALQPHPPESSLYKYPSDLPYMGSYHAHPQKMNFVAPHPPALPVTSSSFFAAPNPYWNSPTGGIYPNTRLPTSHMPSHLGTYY
# In short: as §1
# [5] = target: ELF1 (Homo sapiens, UniProt P32519 1-619); conditions: protein: recombinant; tags: N-terminal GST; dsDNA, one strand shown
# ELF1, sequence (P32519 whole entry): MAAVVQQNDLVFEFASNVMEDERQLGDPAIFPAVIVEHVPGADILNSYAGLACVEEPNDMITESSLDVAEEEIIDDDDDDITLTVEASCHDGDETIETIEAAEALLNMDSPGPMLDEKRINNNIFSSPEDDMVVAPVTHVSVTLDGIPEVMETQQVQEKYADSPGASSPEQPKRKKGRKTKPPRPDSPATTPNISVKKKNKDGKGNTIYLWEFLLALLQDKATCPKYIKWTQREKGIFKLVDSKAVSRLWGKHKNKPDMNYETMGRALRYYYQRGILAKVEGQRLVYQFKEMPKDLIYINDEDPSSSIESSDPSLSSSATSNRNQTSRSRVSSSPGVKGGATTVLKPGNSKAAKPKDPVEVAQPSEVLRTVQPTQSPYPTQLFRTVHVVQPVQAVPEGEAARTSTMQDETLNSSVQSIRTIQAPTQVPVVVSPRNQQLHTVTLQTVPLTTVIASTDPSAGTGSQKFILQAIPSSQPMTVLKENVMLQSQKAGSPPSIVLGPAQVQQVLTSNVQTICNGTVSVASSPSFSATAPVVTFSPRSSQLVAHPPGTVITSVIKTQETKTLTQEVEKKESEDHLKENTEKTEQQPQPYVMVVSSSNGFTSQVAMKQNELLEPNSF
# In short: as §1
# [6] = target: T5, EHF (Homo sapiens, UniProt Q9NZC4 1-300); conditions: protein: recombinant; tags: N-terminal GST; dsDNA, one strand shown
# T5 sequence: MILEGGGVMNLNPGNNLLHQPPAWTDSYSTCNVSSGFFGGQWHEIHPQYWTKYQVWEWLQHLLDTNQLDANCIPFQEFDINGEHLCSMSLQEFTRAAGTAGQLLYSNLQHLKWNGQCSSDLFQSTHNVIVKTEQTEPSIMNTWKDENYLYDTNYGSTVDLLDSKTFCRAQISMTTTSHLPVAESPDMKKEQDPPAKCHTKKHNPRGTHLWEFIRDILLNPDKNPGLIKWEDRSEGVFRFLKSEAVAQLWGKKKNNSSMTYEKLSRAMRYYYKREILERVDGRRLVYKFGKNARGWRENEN
# In short: as §1
# [7] = target: SPI1 (Homo sapiens, UniProt P17947 1-270); conditions: protein: recombinant; tags: N-terminal GST; dsDNA, one strand shown
# In short: as §1
# [8] = target: SPIB (Homo sapiens, UniProt Q01892 1-262); conditions: protein: recombinant; tags: N-terminal GST; dsDNA, one strand shown
# SPIB, sequence (Q01892 whole entry): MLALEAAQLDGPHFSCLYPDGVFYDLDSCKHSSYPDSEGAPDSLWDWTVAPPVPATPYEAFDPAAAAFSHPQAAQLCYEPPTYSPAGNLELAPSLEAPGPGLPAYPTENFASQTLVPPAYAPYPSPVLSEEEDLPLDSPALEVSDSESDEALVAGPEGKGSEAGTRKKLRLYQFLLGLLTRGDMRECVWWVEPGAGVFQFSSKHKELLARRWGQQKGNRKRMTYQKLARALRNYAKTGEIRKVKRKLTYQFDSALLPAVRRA
# In short: as §1
# [9] = target: T6, ELK3 (Homo sapiens, UniProt P41970 1-407); conditions: protein: recombinant; tags: N-terminal GST; dsDNA, one strand shown
# T6 sequence: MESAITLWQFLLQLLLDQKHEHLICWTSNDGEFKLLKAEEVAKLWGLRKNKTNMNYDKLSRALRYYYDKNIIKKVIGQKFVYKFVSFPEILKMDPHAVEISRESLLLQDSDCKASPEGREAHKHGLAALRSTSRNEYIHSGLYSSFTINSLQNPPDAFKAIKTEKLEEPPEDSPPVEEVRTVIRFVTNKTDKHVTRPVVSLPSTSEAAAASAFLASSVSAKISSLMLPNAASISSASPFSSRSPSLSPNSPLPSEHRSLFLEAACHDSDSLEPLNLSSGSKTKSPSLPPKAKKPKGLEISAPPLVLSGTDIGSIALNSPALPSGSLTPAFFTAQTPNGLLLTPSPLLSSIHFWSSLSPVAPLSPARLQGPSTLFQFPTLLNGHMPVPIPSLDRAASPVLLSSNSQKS
# In short: as §1
# [10] = target: T7, FEV (Homo sapiens, UniProt Q99581 1-238); conditions: protein: recombinant; tags: N-terminal GST; dsDNA, one strand shown
# T7 sequence: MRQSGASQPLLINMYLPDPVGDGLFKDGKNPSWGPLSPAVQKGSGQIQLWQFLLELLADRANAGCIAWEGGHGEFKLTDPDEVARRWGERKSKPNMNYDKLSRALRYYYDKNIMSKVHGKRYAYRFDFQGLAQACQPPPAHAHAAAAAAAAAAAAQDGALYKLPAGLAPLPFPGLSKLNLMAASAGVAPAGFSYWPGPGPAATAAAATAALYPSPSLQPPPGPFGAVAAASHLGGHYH
# In short: as §1
# [11] = target: ETV5 (Homo sapiens, UniProt P41161 1-510); conditions: protein: recombinant; tags: N-terminal GST; dsDNA, one strand shown
# ETV5, sequence (P41161 whole entry): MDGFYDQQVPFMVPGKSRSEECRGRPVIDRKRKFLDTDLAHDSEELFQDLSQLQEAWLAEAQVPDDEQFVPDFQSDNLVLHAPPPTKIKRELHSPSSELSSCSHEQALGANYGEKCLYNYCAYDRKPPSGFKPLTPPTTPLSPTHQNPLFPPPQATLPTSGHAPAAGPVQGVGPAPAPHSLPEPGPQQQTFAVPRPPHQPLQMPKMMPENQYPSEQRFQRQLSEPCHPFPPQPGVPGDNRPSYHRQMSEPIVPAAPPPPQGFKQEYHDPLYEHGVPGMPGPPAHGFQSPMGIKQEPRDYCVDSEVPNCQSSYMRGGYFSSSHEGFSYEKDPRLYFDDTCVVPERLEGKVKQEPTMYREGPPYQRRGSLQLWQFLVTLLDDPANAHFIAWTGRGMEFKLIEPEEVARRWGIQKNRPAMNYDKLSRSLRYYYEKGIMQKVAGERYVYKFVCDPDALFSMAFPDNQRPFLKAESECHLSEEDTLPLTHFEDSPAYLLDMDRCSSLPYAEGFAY
# In short: as §1
# [12] = target: HSF1 (Homo sapiens, UniProt Q00613 1-529); conditions: protein: recombinant; tags: N-terminal GST; chain copies: 3; dsDNA, one strand shown
# HSF1, sequence (Q00613 whole entry): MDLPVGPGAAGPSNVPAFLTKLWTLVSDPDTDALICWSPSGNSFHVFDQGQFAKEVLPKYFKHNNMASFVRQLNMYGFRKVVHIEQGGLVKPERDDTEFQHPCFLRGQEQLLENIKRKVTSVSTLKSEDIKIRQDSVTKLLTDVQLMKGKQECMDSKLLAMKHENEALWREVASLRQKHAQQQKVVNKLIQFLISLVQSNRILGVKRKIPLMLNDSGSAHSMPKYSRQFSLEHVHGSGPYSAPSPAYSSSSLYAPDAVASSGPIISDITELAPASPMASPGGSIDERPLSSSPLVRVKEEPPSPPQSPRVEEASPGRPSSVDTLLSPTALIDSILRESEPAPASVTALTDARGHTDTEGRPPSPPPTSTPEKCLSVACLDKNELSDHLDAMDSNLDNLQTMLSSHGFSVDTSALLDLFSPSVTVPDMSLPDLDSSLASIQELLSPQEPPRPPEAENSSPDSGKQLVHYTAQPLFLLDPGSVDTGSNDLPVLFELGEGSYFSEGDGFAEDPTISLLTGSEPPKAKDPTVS
# In short: as §1
# [13] = target: T8, SPIC (Homo sapiens, UniProt Q8N5J4 1-248); conditions: protein: recombinant; tags: N-terminal GST; dsDNA, one strand shown
# T8 sequence: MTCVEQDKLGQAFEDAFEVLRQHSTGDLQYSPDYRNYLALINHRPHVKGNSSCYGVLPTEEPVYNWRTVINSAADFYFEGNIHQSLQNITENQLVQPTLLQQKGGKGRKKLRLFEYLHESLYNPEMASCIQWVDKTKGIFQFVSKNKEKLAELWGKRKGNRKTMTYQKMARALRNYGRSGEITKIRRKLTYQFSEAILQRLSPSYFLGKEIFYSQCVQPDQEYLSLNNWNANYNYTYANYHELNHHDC
# In short: as §1
# [14] = target: ELF4 (Homo sapiens, UniProt Q99607 1-663); conditions: protein: recombinant; tags: N-terminal GST; dsDNA, one strand shown
# ELF4, sequence (Q99607 whole entry): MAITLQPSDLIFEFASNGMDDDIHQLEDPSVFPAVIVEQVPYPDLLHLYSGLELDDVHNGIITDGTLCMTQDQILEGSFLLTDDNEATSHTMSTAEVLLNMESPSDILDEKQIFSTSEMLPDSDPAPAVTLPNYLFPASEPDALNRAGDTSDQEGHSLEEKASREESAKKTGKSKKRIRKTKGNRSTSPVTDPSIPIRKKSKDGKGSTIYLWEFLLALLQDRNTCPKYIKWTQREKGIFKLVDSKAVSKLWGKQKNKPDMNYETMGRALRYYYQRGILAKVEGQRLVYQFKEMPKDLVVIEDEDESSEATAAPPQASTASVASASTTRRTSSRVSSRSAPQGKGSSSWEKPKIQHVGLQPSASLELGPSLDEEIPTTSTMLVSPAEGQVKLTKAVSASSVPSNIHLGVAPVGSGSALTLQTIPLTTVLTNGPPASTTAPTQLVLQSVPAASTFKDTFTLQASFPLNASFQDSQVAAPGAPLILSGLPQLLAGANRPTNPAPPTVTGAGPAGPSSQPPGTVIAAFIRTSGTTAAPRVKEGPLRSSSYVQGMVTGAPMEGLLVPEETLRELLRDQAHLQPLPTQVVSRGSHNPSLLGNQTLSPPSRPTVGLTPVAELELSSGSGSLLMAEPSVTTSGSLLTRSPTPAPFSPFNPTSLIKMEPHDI
# In short: as §1
# [15] = target: T9, ELK4 (Homo sapiens, UniProt P28324-2 1-405); conditions: protein: recombinant; tags: N-terminal GST; dsDNA, one strand shown
# T9 sequence: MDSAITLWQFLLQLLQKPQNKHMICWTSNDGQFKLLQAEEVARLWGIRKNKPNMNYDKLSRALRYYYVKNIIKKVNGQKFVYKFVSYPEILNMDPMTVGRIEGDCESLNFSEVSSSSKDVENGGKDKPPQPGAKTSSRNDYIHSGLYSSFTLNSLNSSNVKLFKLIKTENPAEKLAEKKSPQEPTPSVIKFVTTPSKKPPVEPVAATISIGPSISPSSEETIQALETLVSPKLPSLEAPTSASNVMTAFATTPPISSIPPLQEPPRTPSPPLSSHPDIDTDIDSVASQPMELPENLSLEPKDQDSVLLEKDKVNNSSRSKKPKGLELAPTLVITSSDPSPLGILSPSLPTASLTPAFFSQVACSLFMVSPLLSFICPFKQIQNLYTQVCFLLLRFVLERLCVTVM
# In short: as §1
# [16] = target: T10, ETV2 (Homo sapiens, UniProt O00321 1-342); conditions: protein: recombinant; tags: N-terminal GST; dsDNA, one strand shown
# T10 sequence: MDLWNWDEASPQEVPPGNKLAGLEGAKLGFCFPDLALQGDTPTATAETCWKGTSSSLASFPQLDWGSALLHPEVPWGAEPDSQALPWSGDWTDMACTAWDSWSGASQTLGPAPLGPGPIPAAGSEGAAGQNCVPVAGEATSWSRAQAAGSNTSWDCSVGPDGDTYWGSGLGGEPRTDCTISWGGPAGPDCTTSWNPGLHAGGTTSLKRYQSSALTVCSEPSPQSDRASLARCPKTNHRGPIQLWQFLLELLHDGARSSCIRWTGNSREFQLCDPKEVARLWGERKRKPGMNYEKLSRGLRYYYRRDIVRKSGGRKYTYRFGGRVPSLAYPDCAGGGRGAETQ
# In short: as §1
# [17] = target: T11, ELF3 (Homo sapiens, UniProt P78545 1-371); conditions: protein: recombinant; tags: N-terminal GST; dsDNA, one strand shown
# T11 sequence: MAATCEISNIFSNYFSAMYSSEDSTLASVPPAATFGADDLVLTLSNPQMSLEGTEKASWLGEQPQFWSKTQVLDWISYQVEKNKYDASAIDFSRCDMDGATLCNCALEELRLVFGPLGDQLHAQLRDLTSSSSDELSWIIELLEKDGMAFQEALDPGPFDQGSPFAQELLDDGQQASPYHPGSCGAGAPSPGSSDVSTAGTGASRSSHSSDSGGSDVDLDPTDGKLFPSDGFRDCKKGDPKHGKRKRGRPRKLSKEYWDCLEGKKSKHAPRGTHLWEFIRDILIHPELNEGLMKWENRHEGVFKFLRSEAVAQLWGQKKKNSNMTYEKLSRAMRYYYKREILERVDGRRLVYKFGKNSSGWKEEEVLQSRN
# In short: as §1
# [18] = target: CRX (Homo sapiens, UniProt O43186 1-299); conditions: protein: recombinant; tags: N-terminal GST; dsDNA, one strand shown
# CRX, sequence (O43186 whole entry): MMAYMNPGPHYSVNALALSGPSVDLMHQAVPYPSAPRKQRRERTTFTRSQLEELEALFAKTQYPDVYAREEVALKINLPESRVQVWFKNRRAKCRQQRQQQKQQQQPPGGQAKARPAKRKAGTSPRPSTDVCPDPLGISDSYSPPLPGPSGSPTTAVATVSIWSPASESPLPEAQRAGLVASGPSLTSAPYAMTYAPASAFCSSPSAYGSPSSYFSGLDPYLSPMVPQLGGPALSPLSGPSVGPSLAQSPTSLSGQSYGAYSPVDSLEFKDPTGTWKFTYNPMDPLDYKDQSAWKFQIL
# In short: as §1
# [19] = target: ETV1 (Homo sapiens, UniProt P50549 1-477); conditions: protein: recombinant; tags: N-terminal GST; dsDNA, one strand shown
# ETV1, sequence (P50549 whole entry): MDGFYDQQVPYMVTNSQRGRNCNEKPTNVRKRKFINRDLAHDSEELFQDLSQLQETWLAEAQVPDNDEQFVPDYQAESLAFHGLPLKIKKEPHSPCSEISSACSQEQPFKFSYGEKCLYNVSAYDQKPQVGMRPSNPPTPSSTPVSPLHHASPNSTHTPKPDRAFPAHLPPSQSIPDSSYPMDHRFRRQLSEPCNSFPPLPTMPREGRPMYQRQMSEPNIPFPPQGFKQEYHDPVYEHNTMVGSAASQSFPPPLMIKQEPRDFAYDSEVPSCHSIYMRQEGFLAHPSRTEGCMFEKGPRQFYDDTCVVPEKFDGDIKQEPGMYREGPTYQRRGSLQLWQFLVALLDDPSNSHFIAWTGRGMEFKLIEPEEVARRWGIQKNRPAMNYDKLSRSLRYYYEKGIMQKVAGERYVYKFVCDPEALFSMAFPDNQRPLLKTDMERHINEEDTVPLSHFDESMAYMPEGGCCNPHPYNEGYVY
# In short: as §1
sequence,measurement,setting,value
TGACTC,binding signal,[1],"1.49 fold enrichment (6-mer frequency, TF over GST control)"
same,binding signal,[2],"1.39 fold enrichment (6-mer frequency, TF over GST control)"
same,binding signal,[3],"1.4 fold enrichment (6-mer frequency, TF over GST control)"
same,binding signal,[4],"1.39 fold enrichment (6-mer frequency, TF over GST control)"
same,binding signal,[5],"1.36 fold enrichment (6-mer frequency, TF over GST control)"
same,binding signal,[6],"1.27 fold enrichment (6-mer frequency, TF over GST control)"
same,binding signal,[7],"1.27 fold enrichment (6-mer frequency, TF over GST control)"
same,binding signal,[8],"1.42 fold enrichment (6-mer frequency, TF over GST control)"
same,binding signal,[9],"1.41 fold enrichment (6-mer frequency, TF over GST control)"
same,binding signal,[10],"1.36 fold enrichment (6-mer frequency, TF over GST control)"
same,binding signal,[11],"1.24 fold enrichment (6-mer frequency, TF over GST control)"
same,binding signal,[12],"1.1 fold enrichment (6-mer frequency, TF over GST control)"
same,binding signal,[13],"1.48 fold enrichment (6-mer frequency, TF over GST control)"
same,binding signal,[14],"1.35 fold enrichment (6-mer frequency, TF over GST control)"
same,binding signal,[15],"1.31 fold enrichment (6-mer frequency, TF over GST control)"
same,binding signal,[16],"1.31 fold enrichment (6-mer frequency, TF over GST control)"
same,binding signal,[17],"1.36 fold enrichment (6-mer frequency, TF over GST control)"
same,binding signal,[18],"1.07 fold enrichment (6-mer frequency, TF over GST control)"
same,binding signal,[19],"1.33 fold enrichment (6-mer frequency, TF over GST control)"
